Fold change permeability data for 39 compounds are collected here from PubChem BioAssay.

Activity calls are given as the source filed them. Cut-off read from the data, not from the text of the source: active = fold change permeability below about 0.7 or above about 1.3; inactive = in between.

A short description of the test: compounds altering in vitro BBB leakiness – cell-based, FITC-avidin fluorescence, HTS, primary screen (AID 1963498). Note: test concentration not given here. Conditions: brain endothelial barrier, actives lie on both sides.
On to `Cc1ccc(C2Nc3ccccc3C(=O)N2c2ccccc2)s1` (centres undefined), for which the fold change permeability was 1.3 (active).

With `CCN(C)C(=O)Oc1cccc([C@H](C)N(C)C)c1`, the fold change permeability was 1 (inactive).

In the case of `Cc1cc(C)c(S(=O)(=O)N(CCc2cccc(Br)c2)Cc2ccc(-c3cccc(S(C)(=O)=O)c3)cc2)c(C)c1`, the fold change permeability was 1.8 (active).

For `NC(N)=NCCC[C@H](NC(=O)[C@@H](N)Cc1ccc(O)cc1)C(=O)O`, the fold change permeability is 1.2 (inactive).

With `CCCCCCCCCC[Si](C)(C)CCC(=O)NC(Cc1ccc(C)cc1)c1ccccc1` (centres undefined), the fold change permeability was 0.8 (inactive).

`CC(C)c1cc(/C=C(\C#N)C(=O)NCCCc2ccccc2)cc(C(C)C)c1O`: the fold change permeability was 0.8 (inactive).

Consider `O=C(c1ccoc1)N1CCN(c2cc(-c3ccco3)nc3cc(-c4ccccc4)nn23)CC1`, for which the fold change permeability is 1.2 (inactive).

Turning to `NC(=Nc1ccc(OCCCCCOc2ccc(N=C(N)c3ccccc3)cc2)cc1)c1ccccc1`, the fold change permeability is 1 (inactive).

With `O=C(CCNNC(=O)c1ccncc1)NCc1ccccc1`, the fold change permeability was 0.8 (inactive).

Regarding `O=C(O)CN(CCOCCOCCN(CC(=O)O)CC(=O)O)CC(=O)O`, the fold change permeability is 0.8 (inactive).

For the compound `N=C(N)N1CCc2ccccc2C1`, the fold change permeability is 1.3 (active).

As to `CN1CC(=O)NC1=NC(=O)Nc1cccc(Cl)c1`, the fold change permeability was 0.7 (active).

As for `C[N+](C)(C)CCOC(N)=O`, the fold change permeability was 0.9 (inactive).

For `O=c1[nH]c(=O)n([C@H]2C[C@H](O)[C@@H](CO)O2)cc1Br`, the fold change permeability is 1 (inactive).

In the case of `O=C1CCC(c2ccc(-n3ccnc3)cc2)=NN1`, the fold change permeability is 1.1 (inactive).

`Nc1nc2[nH]c(=O)cnc2c(=O)[nH]1`: the fold change permeability is 1.4 (active).

For the compound `C[n+]1ccccc1CC(=O)c1ccc(Br)cc1`, the fold change permeability is 0.9 (inactive).

As to `CC(=O)N[C@H]1[C@H]([C@H](O)[C@H](O)CO)OC(C(=O)O)=C[C@@H]1N=C(N)N`, the fold change permeability was 0.9 (inactive).

Turning to `O=c1[nH]cnc2[nH]ncc12`, the fold change permeability was 1 (inactive).

For `NC(=O)c1cn(Cc2c(F)cccc2F)nn1`, the fold change permeability is 0.9 (inactive).

As to `CC(=O)OCC(CCn1cnc2cnc(N)nc21)COC(C)=O`, the fold change permeability was 0.9 (inactive).

As for `C[C@@H](N)C1CCC(C(=O)Nc2ccncc2)CC1` (some centres undefined), the fold change permeability was 1.2 (inactive).

Regarding `CCCCCN(CCCOC)C(=O)C(CCC(=O)O)NC(=O)c1ccc(Cl)c(Cl)c1` (centres undefined), the fold change permeability is 1 (inactive).

As for `COc1cc(O)c(C)c(O)c1C(=O)CCc1ccccc1`, the fold change permeability is 1.8 (active).

For the compound `CN(C)CCCN1c2ccccc2CCc2ccc(Cl)cc21`, the fold change permeability was 1.1 (inactive).

For `Brc1c(NC2=NCCN2)ccc2nccnc12`, the fold change permeability was 1.6 (active).

In the case of `O=C(O)/C=C1\CCCc2ccccc2C1O` (centres undefined), the fold change permeability was 0.8 (inactive).

Regarding `N[C@H](CO)C(=O)O`, the fold change permeability was 0.8 (inactive).

Consider `O=c1c2ccccc2[nH]c(=S)n1CCN1CCC(=C(c2ccc(F)cc2)c2ccc(F)cc2)CC1`, for which the fold change permeability is 1.6 (active).

For the compound `O=C(O)CCCCC1CCSS1` (centres undefined), the fold change permeability is 0.7 (active).

Turning to `COc1cc2c(cc1O)CC[C@@H]1[C@@H]2CC[C@]2(C)[C@@H](O)CC[C@@H]12`, the fold change permeability was 1.3 (active).

As to `CCC(=O)c1ccc2c(c1)N(CCCN(C)C)c1ccccc1S2`, the fold change permeability was 1.1 (inactive).

As to `CC(CCc1ccc(O)cc1)NCCc1ccc(O)c(O)c1` (centres undefined), the fold change permeability is 1.2 (inactive).

As to `CCCCCCCCCCCCCCSCC(=O)O`, the fold change permeability is 1.6 (active).

Take `CN=C(N)NCCC[C@H](N)C(=O)O`: the fold change permeability is 0.8 (inactive).

Consider `C=CCN1CCc2c(cc(O)c(O)c2Br)[C@@H](c2ccccc2)C1`, for which the fold change permeability was 1 (inactive).

Consider `CC(C)C[C@H](NC(=O)[C@@H](O)[C@H](N)Cc1ccccc1)C(=O)O`, for which the fold change permeability was 1 (inactive).

For `CCCN1C[C@H](CSC)C[C@@H]2c3cccc4[nH]cc(c34)C[C@H]21`, the fold change permeability is 1.1 (inactive).

With `CN(C)CC[C@@H](c1ccc(Cl)cc1)c1ccccn1`, the fold change permeability was 1.1 (inactive).
